Holding throughout (experiment): yeast three-hybrid, YBZ-1, SC-Leu-His + 0.5 mM 3-AT, 4 days
Common to all, as to conditions: tags: N-Gal4 AD-HA kept; label: inside an RPR1-promoter hybrid RNA with tandem MS2 sites; ssRNA

Assay [1] concerns the target PUM1 PUF domain R7-KYK (Homo sapiens, UniProt Q14671 828-1176, S1079K;N1080Y;E1083K). In a few lines: (§1)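 The interaction score is the log change in variant frequency from input to selection. Scores were computed in log2 with a pseudocount of 1 for absent variants, using Illumina sequencing of PCR-amplified repeat regions. The input came from four days on SC-Leu and the selection from four days on SC-Leu-His + 0.5 mM 3-AT. The cells were strain YBZ-1 (LexA–MS2 coat fusion, HIS3 reporter) co-expressing Pumilio-1 PUF domain libraries and matching RNA elements from a centromeric plasmid.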

Assay [2] deals with PUM1 PUF domain R4-PHM (Homo sapiens, UniProt Q14671 828-1176, N971P;Q975M). In outline:
as §1

Assay [3] concerns the target PUM1 PUF domain R1-RYL (Homo sapiens, UniProt Q14671 828-1176, S863R;R864Y;Q867L). In outline:
as §1

In assay [4] the target is PUM1 PUF domain R8-RWR (Homo sapiens, UniProt Q14671 828-1176, N1122R;Y1123W;Q1126R). In outline:
as §1

In assay [5] the target is PUM1 PUF domain R5-SAT (Homo sapiens, UniProt Q14671 828-1176, C1007S;R1008A;Q1011T). In a few lines:
as §1

For assay [6], the target named is T1, PUM1 PUF domain R6-RYA (Homo sapiens, UniProt Q14671 828-1176, N1043R;Q1047A).
T1 sequence: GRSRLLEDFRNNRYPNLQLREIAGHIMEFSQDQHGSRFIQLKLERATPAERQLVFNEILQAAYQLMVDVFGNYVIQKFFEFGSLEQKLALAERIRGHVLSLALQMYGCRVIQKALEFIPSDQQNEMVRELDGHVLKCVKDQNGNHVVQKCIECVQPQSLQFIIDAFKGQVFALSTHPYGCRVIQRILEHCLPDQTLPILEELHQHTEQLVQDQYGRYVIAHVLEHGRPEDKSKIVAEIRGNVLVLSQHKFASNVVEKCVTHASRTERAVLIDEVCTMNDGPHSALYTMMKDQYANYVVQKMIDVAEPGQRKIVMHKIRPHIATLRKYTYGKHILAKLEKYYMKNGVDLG
In a few lines: as §1

Assay [7] deals with PUM1 PUF domain R5-LFQ (Homo sapiens, UniProt Q14671 828-1176, C1007L;R1008F). In outline:
as §1

For assay [8], the target named is T2, PUM1 PUF domain R6-SYM (Homo sapiens, UniProt Q14671 828-1176, N1043S;Q1047M).
T2 sequence: T1 sequence with R216S, A220M
In outline:
as §1

Assay [9] concerns the target PUM1 PUF domain R4-SRC (Homo sapiens, UniProt Q14671 828-1176, N971S;H972R;Q975C). In a few lines:
as §1

The target of assay [10] is PUM1 PUF domain R5-SFS (Homo sapiens, UniProt Q14671 828-1176, C1007S;R1008F;Q1011S). In outline:
as §1

Substitutions are numbered along the chain they refer to.

Sequence of PUM1 PUF domain R7-KYK (Q14671 828-1176 S1079K/N1080Y/E1083K): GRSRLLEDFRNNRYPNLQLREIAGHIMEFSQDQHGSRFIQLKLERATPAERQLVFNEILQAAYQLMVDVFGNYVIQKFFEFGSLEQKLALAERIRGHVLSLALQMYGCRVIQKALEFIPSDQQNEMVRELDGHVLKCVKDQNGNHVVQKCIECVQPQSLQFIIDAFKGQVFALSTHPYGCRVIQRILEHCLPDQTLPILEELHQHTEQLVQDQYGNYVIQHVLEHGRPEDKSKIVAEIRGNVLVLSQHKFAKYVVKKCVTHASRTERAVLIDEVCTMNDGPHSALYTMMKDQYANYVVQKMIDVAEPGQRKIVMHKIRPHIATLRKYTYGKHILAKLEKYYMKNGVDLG

As to “GGCUAGAACUAGUGGAUCCCCCGGCGCCCGGCGGCUCGAGCCCGGGUAAGUAUAAAUAGUCUGCAUGCCGCCGGGCGCCAUGCCUGCAGGUCGACUCUAGAAAACAUG”, the binding signal in assay [1] was 4.11 log2 enrichment (interaction score).
As for “GGCUAGAACUAGUGGAUCCCCCGGCGCCCGGCGGCUCGAGCCCGGGUAAGUGUAUAUAGUCUGCAUGCCGCCGGGCGCCAUGCCUGCAGGUCGACUCUAGAAAACAUG”, the binding signal in assay [2] is 5.12 log2 enrichment (interaction score).
For “GGCUAGAACUAGUGGAUCCCCCGGCGCCCGGCGGCUCGAGCCCGGGUAAGUGUAAAUUGUCUGCAUGCCGCCGGGCGCCAUGCCUGCAGGUCGACUCUAGAAAACAUG”, the binding signal in assay [3] is 2.71 log2 enrichment (interaction score).
“GGCUAGAACUAGUGGAUCCCCCGGCGCCCGGCGGCUCGAGCCCGGGUAAGCGUAAAUAGUCUGCAUGCCGCCGGGCGCCAUGCCUGCAGGUCGACUCUAGAAAACAUG”: the binding signal in [4] was 7 log2 enrichment (interaction score).
With “GGCUAGAACUAGUGGAUCCCCCGGCGCCCGGCGGCUCGAGCCCGGGUAAGUGUAAAUCGUCUGCAUGCCGCCGGGCGCCAUGCCUGCAGGUCGACUCUAGAAAACAUG”, the binding signal in [3] was 2.26 log2 enrichment (interaction score).
With “GGCUAGAACUAGUGGAUCCCCCGGCGCCCGGCGGCUCGAGCCCGGGUAAGUGUGAAUAGUCUGCAUGCCGCCGGGCGCCAUGCCUGCAGGUCGACUCUAGAAAACAUG”, the binding signal in assay [5] is 2.75 log2 enrichment (interaction score).
In the case of “GGCUAGAACUAGUGGAUCCCCCGGCGCCCGGCGGCUCGAGCCCGGGUAAGUGUAAAUAGUCUGCAUGCCGCCGGGCGCCAUGCCUGCAGGUCGACUCUAGAAAACAUG”, the binding signal in [2] is 4.14 log2 enrichment (interaction score); in [6], 3.02 log2 enrichment (interaction score); in assay [7], 2.45 log2 enrichment (interaction score); in assay [1] it was 2.18 log2 enrichment (interaction score); in assay [8], 2.79 log2 enrichment (interaction score); in assay [9] it was 4.65 log2 enrichment (interaction score). In addition, in [4], the binding signal was 6.58 log2 enrichment (interaction score).
On to “GGCUAGAACUAGUGGAUCCCCCGGCGCCCGGCGGCUCGAGCCCGGGUAAGUGUCAAUAGUCUGCAUGCCGCCGGGCGCCAUGCCUGCAGGUCGACUCUAGAAAACAUG”, for which the binding signal in assay [10] was 3.78 log2 enrichment (interaction score).
In the case of “GGCUAGAACUAGUGGAUCCCCCGGCGCCCGGCGGCUCGAGCCCGGGUAAGUCUAAAUAGUCUGCAUGCCGCCGGGCGCCAUGCCUGCAGGUCGACUCUAGAAAACAUG”, in assay [1], the binding signal was 5.83 log2 enrichment (interaction score).
